# Source: PubChem BioAssay
# In the library only some 3% were active in any assay of this set; here they are far more common.
# sdo1 growth = growth rescue of sdo1-depleted yeast, primary screen, S. cerevisiae, bone marrow failure model; S. cerevisiae sdo1-depleted JHY4D growth rescue, OD600 30 h; active compounds read high; pdr5 snq2 efflux-pump mutant strain; z-score at 10 µM; 0.21% of 140,000 active; AID 817, 2007;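 active = z-score above 3 at both the 24 hr and the 30 hr optical density reads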;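 also: z-score against mean and SD of all compound wells on the same plate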
# INS promoter inh = inhibitors of insulin promoter-driven GFP, primary screen, imaging, TRM-6 cells (human fetal islet line), eGFP reporter, cell count | reporter expression induced with tamoxifen | inhibition, % at 2 µM | 0.9% of 130,000 active | AID 1273, 2008;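 active = inhibition above the mean plus 3 SD, with well images judged a real hit on visual review, cut at about 60% in these data, passing the limit was not always enough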
# ROMK primary = ROMK potassium channel modulators, primary screen, cell-based, thallium flux, MLSMR library; 2% of 130,000 active; AID 1918, 2009; ATP-sensitive inward rectifier potassium channel 1 (Homo sapiens), P48048; Tet-inducible ROMK, thallium flux fluorescence; actives lie on both sides; B-score at 10 µM;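 active = signal ratio slope over the read window, or its plate-corrected B-score, at least 3 SD from the plate mean, either direction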;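 also: B-score of the F/F0 ratio slope over 7 to 12 s after thallium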
# Target sequence (P48048 whole entry, looked up): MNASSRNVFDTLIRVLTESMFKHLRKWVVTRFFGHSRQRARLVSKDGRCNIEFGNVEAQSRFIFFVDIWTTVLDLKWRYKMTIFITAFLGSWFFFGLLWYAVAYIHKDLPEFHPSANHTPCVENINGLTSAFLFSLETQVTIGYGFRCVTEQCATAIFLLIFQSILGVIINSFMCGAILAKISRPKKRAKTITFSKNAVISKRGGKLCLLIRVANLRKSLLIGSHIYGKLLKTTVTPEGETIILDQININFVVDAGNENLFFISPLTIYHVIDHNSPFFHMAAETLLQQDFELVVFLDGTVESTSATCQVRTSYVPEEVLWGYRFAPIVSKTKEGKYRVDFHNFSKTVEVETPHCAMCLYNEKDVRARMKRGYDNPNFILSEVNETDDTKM
# Measles CPE = compounds protecting cells from measles virus cytopathic effect, primary screen, measles RdRp inhibitor project, single point, MLSMR library, absorbance | Measles virus-infected cells, CPE protection | protection (pct of control), % at 4 µM | 1.5% of 140,000 active | AID 841, 2007; in the data active = protection mostly above about 24%, no sharp cut-off; inactive = mostly below about 26%
# The depositor's hits bear a star; ? = inconclusive; . = no result shown; + = active, no number; [ ] = another dose, or the depositor's remark.
SMILES,sdo1 growth,INS promoter inh,ROMK primary,Measles CPE
COc1ccc(NC(=O)Nc2cccc(C(F)(F)F)c2)cn1,.,.,-1.3,.
Cc1cc(C(C)(C)C)cc(S(=O)(=O)Nc2ccc(O)c(C(=O)O)c2)c1C,0.37,-39,0.48,36*
Clc1ccc(CNc2ccccc2NCc2ccc(Cl)nc2)cn1,.,.,-0.028,.
CN(C)S(=O)(=O)N1CCN(C(=O)c2cccs2)CC1,0.29,-11,1.2,5
Cn1c(=O)c2c(nc(SCC(=O)NCc3ccco3)n2C)n(C)c1=O,-0.44,6,0.37,33*
O=c1oc(-c2cccs2)nc2sc3c(c12)CCCC3,-1.3,68*,-0.53,10
CS(=O)(=O)N(CC(=O)N1CCCC1)c1ccc(OCc2ccccc2)cc1,0.13,75*,-0.54,14
CC(C)(CN1CCN(C(c2ccccc2)c2ccccc2)CC1)NS(=O)(=O)c1ccccc1,.,.,0.39,.
Nc1nnc(SCC(=O)NN2C(=O)NC3(CCCCC3)C2=O)s1,0.87,-19,0.37,5
COC(=O)c1sc2nc(C)nc(SCC(=O)N3CCC(C(=O)O)CC3)c2c1C,.,0,0.54,.
COc1ccc(-c2nnn(CCc3nn[nH]n3)n2)cc1,.,75*,.,.
O=S(=O)(NCc1ccccc1)c1cccc2cccnc12,0.15,-41,-0.17,43*
COc1ccc(NC(=O)CN2C(=O)C(C)SC(C)C2=O)c(OC)c1 (configuration not stated),0.5,.,.,15
COC(=O)CSc1nc2ccccc2o1,0.33,18,.,43*
C#CCSc1nc2ccccc2n1C(=O)c1ccc(S(=O)(=O)N2CCCCC2)cc1,0.98,76*,-0.72,3
CCCCCn1nc(C)c(/C=N/NC(=O)c2ccoc2C)c1C,0.08,93*,.,5
CSc1n[nH]c(NCc2ccc(C)cc2)n1,0.37,63,0.25,5
COc1cc2c(cc1NC(=S)Nc1cccc3ccccc13)oc1ccccc12,-0.65,24,1.4*,3
O=S(=O)(NCCCc1ccccc1)c1ccccc1,1.1,1,-0.59,35*
O=C(N/N=C/C(Br)=C\c1ccccc1)c1n[nH]c2c1CCC2,-1.8,-39,2.9,0
Cc1[nH]c(=O)[nH]c(=O)c1NC(=O)c1cccs1,1.5,8,.,25*
Cn1c(=O)[nH]c(=O)c2c1nc(N1CCCCCC1)n2CCN1CCCCCC1,1.2,-26,0.59,39*
CNC(=S)Nc1cccc(S(=O)(=O)NC2=NCCC2)c1,.,-45,1,.
Cc1ccc(NC2(c3nnnn3-c3c(C)cccc3C)CCCCC2)cc1,-0.25,-11,1,5
Cc1cc(C)n2c(=O)c3ccc(Cl)cc3nc2c1C#N,.,-83,2.5,.
SMILES,sdo1 growth,INS promoter inh,ROMK primary,Measles CPE
O=C(CSc1n[nH]c(-c2cccs2)n1)NCc1ccc2c(c1)OCO2,-0.07,-387,.,12*
Cc1ccc(OCC(O)Cn2c(=N)n(CCN3CCCCC3)c3ccccc32)cc1 (configuration not stated),-0.02,.,.,12
OC1(c2ccccc2F)CCN(Cc2nnc(-c3ccccc3)o2)CC1,-0.03,.,.,81*
Cc1cccc(C(=O)NNC(=O)CCC(=O)Nc2cccc(Cl)c2C)c1,0.47,.,.,35*
N#CCSc1ccc(-c2nc3ccccc3[nH]2)cn1,.,90*,-1,.
CN(C)c1ccc(/C=C/c2cc[n+]([O-])cc2)cc1,1.4,.,.,25
CCOC(=O)c1c(CN2CCN(Cc3ccccc3)CC2)n(C)c2cc(Br)c(OC)cc12,-2.9,8,0.14,5
CCOc1ccc2nc(-c3ccccc3)[nH]c2c1,-0.18,86*,2.5,2
COc1cccc(C(=O)Nc2cnc(NC(=O)c3ccco3)cc2C)c1,0.98,6,-0.0097,9
CC(C)CNC(=S)NC(=O)c1ccc(Cl)cc1Cl,-1.1,.,.,7
O=C1CC(N2CCN(c3ccccc3)CC2)C(=O)N1CCc1ccccc1 (configuration not stated),1.6,-11,.,40*
COc1ccc(C2=NOC(C(=O)NCc3ccccc3)C2)cc1 (configuration not stated),-0.46,9,.,3
COc1ccccc1NC(=O)NC1(C(=O)N2CCC(O)CC2)CCCCC1,0.96,-18,-5*,6
COc1ccc2c(c1)Cc1sc(NC(C)=O)nc1-2,-0.28,44,0.005,38*
N#CC1=C(N)OC2=C(CCc3ccccc32)C1c1ccccc1 (configuration not stated),-0.89,-73,1.9,4
Cc1ccc(NS(=O)(=O)c2cc(OCC(N)=O)c(C)cc2Cl)cc1C,0.78,31,-3.1*,8
COc1ccc(/C=N/n2c(SC)nnc2-c2ccccc2)cc1C,-1.9,33,.,9
N[C@@H](Cc1ccc(O)c(I)c1)C(=O)O,0.31,32,.,14
CCCCOc1ccc(C(=O)C(CN2CCOCC2)c2ccccc2)cc1 (configuration not stated),-2.4,78*,.,41*
CCCNC(=O)CN1C(=O)NC(CCc2ccccc2)C1=O (configuration not stated),.,?,0.58,.
CCCCn1nc2cc(C(=O)NCc3ccc(C(F)(F)F)cc3C(F)(F)F)ccc2c1OCC,-0.04,.,.,+
O=C(Nc1ccc(S(=O)(=O)Nc2nccs2)cc1)/C(=C/c1ccccc1Cl)NC(=O)c1ccccc1,1.2,11,.,34
COc1ccccc1N1CCN(C(CNS(=O)(=O)c2ccccc2)c2cccnc2)CC1 (configuration not stated),1.4,10,-0.49,33*
CCc1ccc(NC(=S)N(CCCN2CCN(C)CC2)Cc2cccs2)cc1,1.1,-12,-0.73,53*
CCc1ccccc1NC(=O)Cn1nc(C(F)(F)F)cc1C1CC1,0.77,-33,.,.
SMILES,sdo1 growth,INS promoter inh,ROMK primary,Measles CPE
O=C(NC(Cc1c[nH]c2ccccc12)C(=O)O)/C(=C/c1ccc2c(c1)OCO2)NC(=O)c1ccccc1 (configuration not stated),.,73*,-0.095,.
CNC(=O)c1cc(C)c(-c2ccccc2)s1,0.05,89*,-0.16,49*
CC(=O)Nc1ccc(NC(=O)Cc2ccc(S(=O)(=O)N3CCCCC3)s2)cc1,-0.67,80*,1.4,10
O/N=C(/CN(O)/C=C1/C=CC=N1)c1cccs1,1,-26,-5*,14
CC(=O)Oc1ccccc1N(C(C)=O)S(=O)(=O)c1cccc([N+](=O)[O-])c1,.,.,-0.53,.
CCCCCn1nc(C)c(/C=N\NC(=O)c2cc(C)oc2C)c1C,0.47,85*,.,8
C(=C1/CCCC2=C1Nc1ncnn1C2c1ccccc1)/c1ccccc1 (configuration not stated),-1.8,73*,.,1
Nc1cccc(NP(=O)(c2ccccc2)c2ccccc2)c1,.,.,1,.
Cc1ccc(S(=O)(=O)N2CCOCC2)cc1NC(=O)COC(=O)c1cc(=O)c2ccccc2o1,2.4,46,0.72,16
CS(=O)(=O)N(Cc1ccc(C(=O)NCCSCc2ccco2)cc1)c1ccccc1,-0.49,-27,0.31,3
